Laboratory results as given in PubChem BioAssay (NCI).
The panel holds about 79,000 compounds, 15% with a hit somewhere; the sample as a whole holds those more often. Calls of active or inactive are those of the source. Rule as the data show it: active = growth inhibition above about 70%; inactive = the rest.

Legend:
[1] = NCI Yeast Anticancer Drug Screen. Data for the rad52 strain (AID 147);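 also: 0% = growth of vehicle-treated control cultures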; conditions: S. cerevisiae rad52 mutant growth inhibition, active compounds read high
Outline: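 Inhibition of yeast growth, referenced to vehicle controls, was the measured output for a strain with defective DNA damage repair.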

[2] = NCI Yeast Anticancer Drug Screen. Data for the wt1 strain (AID 149);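 also: 0% = growth of vehicle-treated wt1 cultures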; conditions: S. cerevisiae wt1 strain (SPY 50644) growth inhibition, active compounds read high
Outline: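 Growth inhibition read against vehicle controls after compound exposure of the wt1 yeast strain.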

[3] = NCI Yeast Anticancer Drug Screen. Data for the rad50EPP+ strain (AID 151);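 also: 0% = growth of vehicle-treated control cultures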; conditions: S. cerevisiae rad50 mutant strain, active compounds read high
Outline: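 Genetically defined yeast (rad50EPP+, DNA damage repair alteration) is grown with compound, and inhibition of growth is expressed relative to vehicle-treated controls.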

[4] = NCI Yeast Anticancer Drug Screen. Data for the mgt1 strain (AID 153); conditions: S. cerevisiae mgt1 mutant growth inhibition, active compounds read high
Outline: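 In the mgt1 strain, test compounds were added and growth inhibition was determined relative to vehicle-treated controls.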

[5] = NCI Yeast Anticancer Drug Screen. Data for the rad50 strain (AID 155);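 also: 0% = growth of vehicle-only cultures of the same strain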; conditions: S. cerevisiae rad50 strain growth inhibition, active compounds read high
Outline: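 Readout: growth inhibition relative to vehicle-treated cultures. Compound exposure was carried out in a genetically defined yeast strain deficient in DNA damage repair.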

[6] = NCI Yeast Anticancer Drug Screen. Data for the mec2-1 strain (AID 157); conditions: S. cerevisiae mec2-1 strain, active compounds read high
Outline: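 Each compound was tested on mec2-1 yeast, a strain altered in DNA damage repair or cell cycle control. Growth inhibition is reported relative to vehicle.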

[7] = NCI Yeast Anticancer Drug Screen. Data for the rad14 strain (AID 159);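 also: 0% = growth of vehicle-treated control cultures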; conditions: S. cerevisiae rad14 strain growth inhibition, active compounds read high
Outline: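 Growth inhibition vs vehicle controls; genetically altered yeast strain (DNA damage repair defect) treated with test compounds.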

[8] = NCI Yeast Anticancer Drug Screen. Data for the sgs1 mgt1 strain (AID 161);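 also: 0% = growth of cultures given vehicle only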; conditions: S. cerevisiae sgs1 mgt1 strain, active compounds read high
Outline: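 Genetically altered yeast, compound exposure, growth inhibition relative to vehicle.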

[9] = NCI Yeast Anticancer Drug Screen. Data for the CLN2oe strain (AID 163);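 also: 0% = growth of vehicle-only control cultures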; conditions: S. cerevisiae CLN2oe strain, active compounds read high
Outline: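 First, the altered yeast strain was treated with each compound; second, its growth was measured; finally, inhibition was derived by comparison with vehicle controls.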

[10] = NCI Yeast Anticancer Drug Screen. Data for the cln2 rad14 strain (AID 165);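 also: 0% = growth equal to vehicle treated cultures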; conditions: S. cerevisiae cln2 rad14 strain, active compounds read high
Outline: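 Test compounds were added to cln2 rad14 yeast cultures; inhibition of growth was then determined by comparison with vehicle treatment.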

[11] = NCI Yeast Anticancer Drug Screen. Data for the bub3 strain (AID 167); conditions: S. cerevisiae bub3 mutant strain, active compounds read high
Outline: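 Readout: yeast growth inhibition, expressed relative to vehicle-only wells. The test organism is a mutant strain from a panel with lesions in DNA repair or checkpoint genes.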

[12] = NCI Yeast Anticancer Drug Screen. Data for the wt2 strain (AID 169);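 also: 0% = growth of vehicle-treated yeast cultures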; conditions: S. cerevisiae wt2 strain growth inhibition, active compounds read high
Outline: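 The panel's yeast strains carry defined changes in DNA repair or cell cycle genes. Each strain is grown with compound, and growth loss is scored relative to vehicle.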

[13] = NCI Yeast Anticancer Drug Screen. Data for the mlh1 strain (AID 171);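 also: 0% = growth of vehicle-treated control cultures of the same strain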; conditions: S. cerevisiae mlh1 strain growth inhibition, active compounds read high
Outline: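 Inhibition values reflect reduced yeast growth in the presence of compound, referenced to vehicle controls, using a strain chosen for its alteration in DNA repair or cell cycle control.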

[14] = NCI Yeast Anticancer Drug Screen. Data for the sgs1 strain (AID 173);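 also: 0% = growth of vehicle-only control cultures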; conditions: S. cerevisiae sgs1 mutant, active compounds read high
Outline: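 Vehicle-treated cultures served as reference for growth inhibition of a yeast strain altered in DNA damage repair or cell cycle control after compound exposure.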

[15] = NCI Yeast Anticancer Drug Screen. Data for the mlh1 rad18 strain (AID 175); conditions: S. cerevisiae mlh1 rad18 strain growth inhibition, active compounds read high
Outline: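 Inhibition values reflect reduced growth of mutant yeast versus vehicle-treated controls following compound exposure; the mutations affect DNA damage repair.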

[16] = NCI Yeast Anticancer Drug Screen. Data for the rad18 strain (AID 177); conditions: S. cerevisiae rad18 mutant growth inhibition, active compounds read high
Outline: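 Steps: expose repair-mutant yeast to compound; measure growth; express as inhibition relative to vehicle control.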

[17] = at 5.0 µM (retest, dose inferred, filed as 0.5)
[18] = at 50.0 µM (retest, dose inferred, filed as 5.0)

Measured: growth inhibition

N#C/C(=C/N1C(=O)/C(=C/c2ccc([N+](=O)[O-])cc2)SC1=S)c1nc2ccccc2s1
active: [1]; at 100.0 µM 77% | [3]; at 33.0 µM 86% | [3]; at 100.0 µM 87% | [5]; at 50.0 µM 87.3% | [5]; at 100.0 µM 79% | [6]; at 50.0 µM 81.7% | [7]; at 100.0 µM 84% | [8]; at 50.0 µM 85.6% | [11]; at 50.0 µM 86% | [12]; at 100.0 µM 75% | [13]; at 100.0 µM 82% | [14]; at 100.0 µM 82% | [15]; at 50.0 µM 87.8% | [16]; at 100.0 µM 82%
inactive: [1]; at 1.2 µM 5% | [1]; at 3.7 µM 9% | [1]; at 11.0 µM 18% | [1]; at 33.0 µM 36% | [2]; at 1.2 µM 4% | [2]; at 3.7 µM 5% | [2]; at 11.0 µM 7% | [2]; at 33.0 µM 18% | [2]; at 100.0 µM 59% | [3]; at 1.2 µM 19% | [3]; at 3.7 µM 45% | [3]; at 11.0 µM 69% | [4]; at 1.2 µM 1% | [4]; at 3.7 µM 3% | [4]; at 11.0 µM 5% | [4]; at 33.0 µM 11% | [4]; at 100.0 µM 66% | [5]; at 1.2 µM -2% | [5]; at 3.7 µM -6% | [5]; [17] -4% | [5]; at 11.0 µM 0% | [5]; at 33.0 µM 40% | [5]; [18] 23% | [6]; at 1.2 µM 9% | [6]; at 3.7 µM 11% | [6]; [17] -1% | [6]; at 11.0 µM 18% | [6]; at 33.0 µM 34% | [6]; [18] 16% | [6]; at 100.0 µM 67% | [7]; at 1.2 µM 3% | [7]; at 3.7 µM 4% | [7]; at 11.0 µM 13% | [7]; at 33.0 µM 40% | [8]; [17] 7% | [8]; [18] 48% | [9]; at 1.2 µM 8% | [9]; at 3.7 µM -1% | [9]; at 11.0 µM 3% | [9]; at 33.0 µM 16% | [9]; at 100.0 µM 55% | [10]; [17] -16% | [10]; [18] 30% | [10]; at 50.0 µM 61.1% | [11]; at 1.2 µM -2% | [11]; at 3.7 µM 4% | [11]; [17] -18% | [11]; at 11.0 µM 9% | [11]; at 33.0 µM 26% | [11]; [18] 34% | [11]; at 100.0 µM 63% | [12]; at 1.2 µM 1% | [12]; at 3.7 µM 4% | [12]; at 11.0 µM 8% | [12]; at 33.0 µM 31% | [13]; at 1.2 µM 5% | [13]; at 3.7 µM 6% | [13]; at 11.0 µM 13% | [13]; at 33.0 µM 37% | [14]; at 1.2 µM 11% | [14]; at 3.7 µM 18% | [14]; at 11.0 µM 30% | [14]; at 33.0 µM 61% | [15]; [17] 13% | [15]; [18] 55% | [16]; at 1.2 µM 19% | [16]; at 3.7 µM 33% | [16]; at 11.0 µM 48% | [16]; at 33.0 µM 69%

O=c1[nH]cc(/C=N\Nc2ccccc2)c(=O)[nH]1
active: [10]; at 50.0 µM 73.8% | [11]; at 50.0 µM 82.9% | [15]; [18] 81% | [15]; at 50.0 µM 84.5% | [16]; at 11.0 µM 73% | [16]; at 33.0 µM 88% | [16]; at 100.0 µM 89%
inactive: [1]; at 1.2 µM 1% | [1]; at 3.7 µM 6% | [1]; at 11.0 µM 36% | [1]; at 33.0 µM 56% | [1]; at 100.0 µM 63% | [2]; at 1.2 µM 3% | [2]; at 3.7 µM 6% | [2]; at 11.0 µM 37% | [2]; at 33.0 µM 57% | [2]; at 100.0 µM 49% | [3]; at 1.2 µM 2% | [3]; at 3.7 µM 7% | [3]; at 11.0 µM 28% | [3]; at 33.0 µM 43% | [3]; at 100.0 µM 42% | [4]; at 1.2 µM 3% | [4]; at 3.7 µM -2% | [4]; at 11.0 µM 21% | [4]; at 33.0 µM 31% | [4]; at 100.0 µM 46% | [5]; at 1.2 µM 3% | [5]; at 3.7 µM 17% | [5]; [17] -11% | [5]; at 11.0 µM 31% | [5]; at 33.0 µM 49% | [5]; [18] 40% | [5]; at 50.0 µM 61.9% | [5]; at 100.0 µM 60% | [6]; at 1.2 µM 0% | [6]; at 3.7 µM -2% | [6]; [17] -3% | [6]; at 11.0 µM 27% | [6]; at 33.0 µM 31% | [6]; [18] 15% | [6]; at 50.0 µM 52.4% | [6]; at 100.0 µM 21% | [7]; at 1.2 µM -1% | [7]; at 3.7 µM 1% | [7]; at 11.0 µM 12% | [7]; at 33.0 µM 15% | [7]; at 100.0 µM 10% | [8]; [17] -1% | [8]; [18] 67% | [8]; at 50.0 µM 60.9% | [9]; at 1.2 µM -3% | [9]; at 3.7 µM 6% | [9]; at 11.0 µM 32% | [9]; at 33.0 µM 43% | [9]; at 100.0 µM 48% | [10]; [17] -29% | [10]; [18] 29% | [11]; at 1.2 µM 9% | [11]; at 3.7 µM 1% | [11]; [17] 7% | [11]; at 11.0 µM 27% | [11]; at 33.0 µM 39% | [11]; [18] 50% | [11]; at 100.0 µM 40% | [12]; at 1.2 µM 0% | [12]; at 3.7 µM 8% | [12]; at 11.0 µM 51% | [12]; at 33.0 µM 57% | [12]; at 100.0 µM 55% | [13]; at 1.2 µM -3% | [13]; at 3.7 µM 5% | [13]; at 11.0 µM 17% | [13]; at 33.0 µM 28% | [13]; at 100.0 µM 39% | [14]; at 1.2 µM 3% | [14]; at 3.7 µM 8% | [14]; at 11.0 µM 41% | [14]; at 33.0 µM 62% | [14]; at 100.0 µM 66% | [15]; [17] -3% | [16]; at 1.2 µM 5% | [16]; at 3.7 µM 28%
